Hit rate of the full screen: of about 69,000 compounds, about 8,600 (12%) showed an effect of 50% or more. This is one part of a sample in which strong results are shown more often than they occur.
system: Plasmodium berghei; assay: Screen against P. berghei liver stage (PbLuc), transformed with Luciferase, at 10uM; assay type: functional, HepG2; conditions: tested at 10 uM

In order of rising INHIBITION:
1. CSCCC(=O)N1CCc2c(ncnc2N2CCOCC2)C1  -103%
2. CC1(C)OCC(CNC(=O)c2cnn(-c3cccc(Cl)c3Cl)c2N)O1 (stereo not drawn)  -101%
3. CCOCC(=O)N1CCc2c(ncnc2N2CCOCC2)C1  -68.2%
4. Cn1ccnc1CN1CCCC1CCc1ccccc1 (stereo not drawn)  -67.9%
5. Cc1ccc(N2CCN(C(=O)COc3ncccn3)CC2)nn1  -38.7%
6. O=C(c1cc(F)cc(Cl)c1)N1C[C@H]2CC[C@@H](C1)N(Cc1ccccc1)C2  -31.3%
7. O=C(CCn1cc(Cl)cn1)N1C[C@H]2CC[C@@H](C1)N(Cc1ccccn1)C2  -29.1%
8. CN(CCO)Cc1cc(Cl)ccc1OCC(O)CN1CCCCCC1 (stereo not drawn)  -26.8%
9. CC(C)OC(=O)N1C[C@@H]2CC[C@H]1CN(C(=O)c1ccccn1)C2  -26.4%
10. O=C(c1c[nH]c(=O)c(Cl)c1)N1C[C@H]2CC[C@@H](C1)N(Cc1ccccc1)C2  -23.2%
11. CC[C@H]1CN(C(=O)CCn2c(C)cccc2=O)CC[C@@]1(C)O  -22.7%
12. O=C(C1CC1)N1CCCN(c2ncnc3c2CCNCC3)CC1  -20.6%
13. CCc1n[nH]c(C2CN(C(=O)c3ncoc3CC)CCO2)n1 (stereo not drawn)  -19.9%
14. Cc1ccnc(OCC(=O)N2CCN(c3ncccn3)CC2)n1  -17.8%
15. CC(=O)c1c(C)nn(S(=O)(=O)c2ccc(Cl)cc2)c1C  -16.6%
16. O=C1N(Cc2cccc(Cl)c2)CCC12CCCNC2 (stereo not drawn)  -15.9%
17. CC(=O)c1c(C)nn(S(=O)(=O)c2ccc(C)cc2)c1C  -15.5%
18. Cc1cnn(CC2CCCCN2C(=O)c2cnc3n[nH]c(C)c3c2)c1 (stereo not drawn)  -14%
19. CN(c1ncnc2c1cnn2C)C1CCCN(c2cccnn2)C1 (stereo not drawn)  -12.7%
20. c1csc(-c2noc(CCCN3CCCC3Cn3cncn3)n2)c1 (stereo not drawn)  -9.76%
21. Cn1ccnc1-c1ccc(NCC2COc3ccccc3O2)nn1 (stereo not drawn)  -9.17%
22. COCC1CN(Cc2ccc(C)o2)Cc2nnn(CC3CC3)c21 (stereo not drawn)  -8.19%
23. CN1CCC/C1=N\S(=O)(=O)c1ccc(NC(=O)Cc2cccs2)cc1  -6.14%
24. CC(C)NC(=O)N1CCCC2(CCN(c3ccsc3)C2=O)C1 (stereo not drawn)  -4.82%
25. Cc1cc2cccc(NC(=O)N3CC[C@H]4CC[C@@H](C3)N4C)c2o1  -4.01%
26. CCN1CCN(C2CCN(CC(=O)NCC(F)(F)F)CC2)C1=O  -3.2%
27. CN(C)CCOCC1CN(Cc2ccccn2)Cc2nnn(C)c21 (stereo not drawn)  -2.35%
28. Cc1cnn(CC2CCCN2C(=O)CCc2c(C)nn(C)c2C)c1 (stereo not drawn)  0.825%
29. Cc1cc(C)n(C2CN(c3ncnc4c3CCC4)C2)n1  0.868%
30. Cc1cncnc1C1CCN(C(=O)C2(C)CCCCN2C)CC1 (stereo not drawn)  1.45%
31. CN(C)C(=O)C1(Oc2ccc(Cl)cc2)CCNCC1  1.79%
32. Cc1cccc(C2(CNC(=O)C(C)S(C)(=O)=O)CCCC2)c1 (stereo not drawn)  2.39%
33. CCC(=O)c1ccc(OCC(=O)NCC2CCCO2)cc1 (stereo not drawn)  3.48%
34. CS(=O)(=O)N1CCC2(CC1)CN(CC1CC1)CC21CCNC1=O (stereo not drawn)  3.81%
35. CC(=O)N1CCC(Cc2nccnc2-c2ccnn2C)CC1  4.41%
36. CCc1nnc(CN2CCCC(c3cc(C(N)=O)[nH]n3)C2)o1 (stereo not drawn)  4.71%
37. C=C(C)COc1ccc(C(=O)NCC2CC(CC)=NO2)cc1 (stereo not drawn)  6.26%
38. Cc1nc(CN2CCN(C(C)c3nc(C(C)C)no3)CC2)oc1C (stereo not drawn)  6.7%
39. CN(Cc1ccccn1)C1CCCN(c2cccnn2)C1 (stereo not drawn)  7.12%
40. CN(c1ncnc2sccc12)C1CCCN(c2cccnn2)C1 (stereo not drawn)  7.18%
41. c1cc(C2CN(C3CCCC3)C2)n[nH]1  7.4%
42. c1cncc(-c2noc(CNC3CCCN(c4cccnn4)C3)n2)c1 (stereo not drawn)  8.66%
43. CSc1nc(N)cc(N2C[C@H]3CC[C@@H](C2)N(Cc2cscn2)C3=O)n1  9.4%
44. Cc1cnc(-c2nc(O)c3c(n2)CN(C(=O)C2CC2)CC3)cn1  9.98%
45. CN(C)c1ccnc(C2CCCN2)n1 (stereo not drawn)  10.45%
46. C[C@@H]1CN(C(=O)CCCN2CCCC2)CC[C@@]1(O)C1CCOCC1  10.6%
47. CCc1cc(C(=O)N[C@@H]2CC[C@@H](N3CCOCC3)[C@@H]2O)no1  10.9%
48. O=C(NCc1ccccc1Cn1cncn1)C1CCC1  11.4%
49. OCCC1CN(c2nc(-c3ccncc3)nc3c2CCNCC3)CCO1 (stereo not drawn)  11.8%
50. CN(Cc1ccoc1)C(=O)C1(Oc2ccc(Cl)cc2)CCNCC1  11.9%
51. CN(Cc1cn2ccccc2n1)C1CCCN(c2cccnn2)C1 (stereo not drawn)  16.7%
52. CC1(c2ncc(CN(CC(=O)O)Cc3ccccc3)cn2)CCCCO1 (stereo not drawn)  16.9%
53. C[C@@H]1CN(c2ccc(Cl)cn2)CC[C@@]1(O)C1CCOCC1  17.215%
54. COc1ccccc1CN(Cc1nc(C)no1)C1CC1  17.4%
55. O=C1CC(NCc2ccccn2)CN1CCc1ccc(F)cc1 (stereo not drawn)  17.8%
56. O=S(=O)(c1cccnc1)N1C[C@H]2CC[C@@H](C1)N(Cc1ccccc1)C2  18.6%
57. CCC(O)CN1CCN(C(=O)c2sccc2C2CC2)CC1 (stereo not drawn)  19.5%
58. COCC(=O)N1CCN(C(=O)c2scnc2C)CC1  21.3%
59. Cc1cccc(C2(CNC(=O)CO)CCCC2)c1  21.5%
60. CCn1cnnc1C1CCN(C(=O)c2cccc(OC)c2OC)CC1  22.3%
61. CCCC(NC(=O)c1cncc(C)c1)c1nnn[nH]1 (stereo not drawn)  23.5%
62. Cc1nccn1[C@@H]1CC[C@@H](NC(=O)Cn2c(C)nc3ccccc32)[C@H]1O  23.9%
63. C[C@@H]1CN(C(=O)CCN2CCCC2)CC[C@@]1(O)C1CCOCC1  25.4%
64. CCN(CC)c1ccc(C(=O)N2C[C@H]3CC[C@@H](C2)N(CCOC)C3)cc1  25.4%
65. COCCN1C[C@@H]2CC[C@H]1CN(C(=O)CCn1cc(Cl)cn1)C2  26.6%
66. O=C(CCNc1ccccc1)NC1CCN(C(=O)C2CCCCC2)CC1  27.6%
67. c1cnnc(N2CCCC2CNCc2nc(-c3ccsc3)no2)c1 (stereo not drawn)  27.9%
68. C[C@@H]1CN(C(=O)CCN2CCCC2)CC[C@@]1(O)C1CCC1  27.9%
69. Cc1ccc(F)c2c1CCCN2C(=O)c1cn(CC(=O)N(C)C)nn1  29.1%
70. O=S(=O)(c1cccnc1)N1C[C@H]2CC[C@@H](C1)N(Cc1ccccn1)C2  31.7%
71. CN1CCC(c2cnc(NCc3nccn3C)cn2)CC1  33.2%
72. CNC(=O)C1(c2cnccn2)CCCN1C(=O)c1c(F)cccc1F (stereo not drawn)  34%
73. Cn1ccnc1-c1ccc(NCCC2COc3ccccc3O2)nn1 (stereo not drawn)  34%
74. Cc1cc(C)n(C2CN(c3nc(N)nc4c3CCCC4)C2)n1  34.1%
75. O=C(c1ccoc1)N1CCOCC2(CCN(C3CCOCC3)C2)C1 (stereo not drawn)  34.4%
76. CCN1CC[C@@]2(C(=O)Nc3ccccc3)CCN(S(C)(=O)=O)CC[C@@H]12  35.8%
77. Cn1nc(Br)nc1Sc1ccccc1NC(=O)C1CC1  37.4%
78. C[C@@H]1CN(C(=O)CCCN2CCOCC2)C[C@@]1(O)C1CC1  37.7%
79. CN(C)Cc1nc(C2(NC(=O)Nc3cccc(F)c3)CCCC2)no1  38.2%
80. CC(C)c1noc(CCC(=O)NCC2CC2)n1  38.5%
81. COc1nonc1NCn1nc(C)cc1C  39.7%
82. c1csc(-c2noc(CCCN3CCCC3Cn3cccn3)n2)c1 (stereo not drawn)  39.8%
83. CNCC1CCC(c2cc(CN(C)S(=O)(=O)N(C)C)n(C)n2)CC1 (stereo not drawn)  44.3%
84. Cc1cnn(C2CN(c3nc(-c4ccncc4)nc4c3CCC4)C2)c1  44.3%
85. CCOC(=O)N1CCC(OC)c2ccccc2N(C)C(=O)C1 (stereo not drawn)  46.4%
86. CCc1cc(=O)n(CC(=O)N2CCCC2)c(-c2cccc(F)c2)n1  46.6%
87. O=C(C1CC1)N1CCc2c(ncnc2N2CCN3CCCC3C2)C1 (stereo not drawn)  46.6%
88. CCN(CC(=O)NC(C)C)C(=O)c1ccc(-c2ccsc2)nc1C  47%
89. Cc1cccc(=O)n1CCC(=O)N1CC[C@@](O)(C2CCC2)[C@H](C)C1  47.6%
90. O=C(CCOc1ccccc1F)N1CCOCC1  48.2%
91. CC(C)c1ccc2c(c1)CCCN2C(=O)CN(C)S(C)(=O)=O  48.3%
92. CCCOC1CCCN(c2ncnc3c2CCN(C(=O)C2CC2)C3)C1 (stereo not drawn)  49.9%
93. Cc1ccc(N2CCN(C(=O)COc3nccc(C)n3)CC2)nn1  50.5%
94. Cc1cccc(=O)n1CCC(=O)N1CC[C@](C)(O)[C@H](C)C1  51.3%
95. CN(c1ncnc2ccccc12)C1CCCN(c2cccnn2)C1 (stereo not drawn)  52%
96. CCC(=O)c1ccc(OCC(=O)NCC2CC(CC)=NO2)cc1 (stereo not drawn)  52.6%
97. CN(Cc1ccncn1)C(=O)C1(Oc2ccc(Cl)cc2)CCNCC1  53.3%
98. c1cnn(C2CN(c3nc(-c4ccncc4)nc4c3CCC4)C2)c1  53.6%
99. CC(=O)c1c(C)nn(S(=O)(=O)c2ccc(F)cc2)c1C  53.8%
100. C[C@@H]1CN(C(=O)CCN2CCOCC2)CC[C@]1(C)O  55%
101. CNC(=O)C1CCN(c2ncnc3c2CCN(C(=O)C2CC2)C3)C1 (stereo not drawn)  57.8%
102. c1cnnc(N2CCCC(NCc3nc(-c4ccsc4)no3)C2)c1 (stereo not drawn)  59.3%
103. CN(Cc1cn2ccccc2c1C#N)C1CCCN(c2cccnn2)C1 (stereo not drawn)  59.4%
104. Cn1ccnc1-c1ccc(NC[C@H]2CCc3ccccc3O2)nn1  60%
105. CCN1CCN(c2ncnc3c2CCN(C(=O)C2CC2)C3)CC1  61.1%
106. O=S(=O)(c1cccc(F)c1)N1C[C@H]2CC[C@@H](C1)N(Cc1ccccc1)C2  63.6%
107. CCN(CC)C1CCN(c2ncnc3c2CCN(C(=O)C2CC2)C3)C1 (stereo not drawn)  64.5%
108. C[C@@H]1CN(C(=O)CCCN2CCOCC2)CC[C@@]1(O)C1CCC1  64.9%
109. COCCN1C[C@@H]2CC[C@H]1CN(C(=O)c1ccc(Cl)cc1)C2  66.1%
110. Cc1cccc(C2(CNC(=O)CCNS(C)(=O)=O)CCCC2)c1  67.5%
111. Cc1nccn1CC1CCCN1CCCc1nc(-c2cccs2)no1 (stereo not drawn)  68.4%
112. O=C(c1ccc(F)c(Cl)c1)N1C[C@H]2CC[C@@H](C1)N(Cc1ccccc1)C2  68.5%
113. Cc1cc(C)n(C2CN(c3nc(-c4ccncc4)nc4c3CCC4)C2)n1  81.4%
